An excerpt weighted towards active compounds, which were near 19% of everything screened.
DT40 TDP1 CPT – growth inhibition of DT40 Tdp1-/-;hTDP1 cells with camptothecin (screen for TDP1 inhibitors); chicken DT40 Tdp1-/-;hTDP1 cells + 20 nM CPT, ATP luminescence, 48 h; Potency, µM (top dose mostly 46.2 µM), for the others: at the highest dose activity change, negative = growth inhibition, most hits filed as inhibitors; 420,000 tested, 12% active; AID 686979; further: potency means the concentration at half of the fitted maximal effect; on the % scale 0 is the no-effect control and ±100 the full control effect; nearly all actives have a fitted effect of over 55% in size
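Chicken DT40 Tdp1-/- cells stably complemented with human TDP1 were seeded at 400 cells/well in medium containing 20 nM camptothecin, exposed to pin-transferred compounds, and grown at 37 °C for at least 48 hr. Viability was read as ATP luminescence.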
TDP1 inh – TDP1 (human) enzyme inhibition | recombinant TDP1, AlphaScreen DNA substrate cleavage | Potency, µM (highest dose often 130 µM), for the others: at the highest dose activity change, negative = inhibition, hits mostly inhibitors | Q9NUW8 | 350,000 tested, 0.28% active; further: potency means the concentration at half of the fitted maximal effect; on the % scale 0 is the no-effect control and ±100 the full control effect; nearly all actives have a fitted effect of over 40% in size
Target sequence (Q9NUW8 whole entry, looked up): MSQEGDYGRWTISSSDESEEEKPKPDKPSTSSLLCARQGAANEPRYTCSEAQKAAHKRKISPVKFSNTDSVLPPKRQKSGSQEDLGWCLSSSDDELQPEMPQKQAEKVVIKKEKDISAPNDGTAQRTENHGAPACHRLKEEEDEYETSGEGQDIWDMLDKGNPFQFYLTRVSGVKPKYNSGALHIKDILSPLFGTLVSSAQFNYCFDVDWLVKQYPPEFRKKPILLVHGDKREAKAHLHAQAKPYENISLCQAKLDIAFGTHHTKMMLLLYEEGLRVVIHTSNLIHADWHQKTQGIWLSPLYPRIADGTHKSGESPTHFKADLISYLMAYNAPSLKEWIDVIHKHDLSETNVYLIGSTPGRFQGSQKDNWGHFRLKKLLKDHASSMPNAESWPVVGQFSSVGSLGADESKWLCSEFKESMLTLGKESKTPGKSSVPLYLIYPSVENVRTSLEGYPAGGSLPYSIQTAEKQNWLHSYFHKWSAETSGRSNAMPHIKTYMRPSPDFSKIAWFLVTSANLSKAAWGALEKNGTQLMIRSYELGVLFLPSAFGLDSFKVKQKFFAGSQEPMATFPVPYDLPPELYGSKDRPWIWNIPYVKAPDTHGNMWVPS
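Recombinant human Tdp1 (E. coli-expressed, 1 nM final) preincubated with compounds 15 min at room temperature, then 5'-biotin/3'-phosphotyrosine-FITC DNA substrate (15 nM final) added for 5 min. AlphaScreen beads (10 ug/ml final) added 10 min; cleavage lowers signal.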
DT40 TDP1 no CPT – qHTS for Inhibitors of human tyrosyl-DNA phosphodiesterase 1 (TDP1): qHTS in cells in absence of CPT; AID 686978, 2013; DT40 Tdp1-/- hTDP1 cells, no CPT, ATP luminescence, 48 h; 420,000 tested, 15% active; Potency, µM (highest dose often 46.2 µM), for the others: at the highest dose activity change, negative = growth inhibition, hits mostly inhibitors; further: potency means the concentration at half of the fitted maximal effect; on the % scale 0 is the no-effect control and ±100 the full control effect; nearly all actives have a fitted effect of over 55% in size
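Stably hTDP1-transfected Tdp1-null chicken DT40 cells were treated with library compounds minus camptothecin and grown for at least 48 hr at 37 °C, after which cellular ATP was quantified by luminescence.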
TGFb inhibitor – blocks TGF-b signaling. HepG2 CAGA-GFP TGF-b/SMAD3 reporter, GFP fluorescence, 18 h; TGF-beta stimulated, 500 pg/mL final. Potency, µM (doses to about 46.1 µM), for the others: at the highest dose activity, negative = inhibition, hits mostly inhibitors. 410,000 tested, 1.2% active. AID 588855; further: potency means the concentration at half of the fitted maximal effect; on the % scale 0 is the no-effect control and ±100 the full control effect; nearly all actives have a fitted effect of over 65% in size
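HEPG2 CAGA-GFP, 1000 cells/well; 2 h settle, 37 C; cpd via pin tool; TGF-b 500 pg/mL final; 18 h, 37 C; GFP imaging ex488/em500-530; %Activity normalised to -TGF-b and +DMSO controls; CRC fit, curve class.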
IL1B secr inh – inhibitors of inflammasome signaling (IL-1 beta secretion); THP-1 LPS/ATP IL-1B secretion, AlphaLISA, 16 h; hits give low values; activity change, % at 57.5 µM; 360,000 tested, 4.7% active; AID 743279; in the data active means activity change below about -50%; inconclusive means mostly about -30% to -49%; further: on the % scale 0 is the no-effect control and ±100 the full control effect
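Secreted IL-1B measured by AlphaLISA bead assay after 16 h compound exposure of THP-1 cells; compounds (final up to 57.5 uM) added 1 h before LPS (250 ng/mL) and ATP (1.25 mM) stimulation; lower signal means less secretion.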
HepG2 tox – kills HepG2 cells in TGF-b inhibitor counter-screen; HepG2 CAGA-GFP viability, ATP luminescence, 18 h; Potency, µM (series often up to 46.1 µM), without a hit: at the top dose activity change, negative = cytotoxicity, most hits filed as cytotoxic; 410,000 tested, 0.76% active; further: potency means the concentration at half of the fitted maximal effect
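HepG2 CAGA-GFP cells (1000/well, DMEM with 1% FBS) received compound, then TGF-beta at 500 pg/mL final, and were incubated 18 hours at 37 degrees C. Viability was read by CellTiter-Glo luminescence. Media-only wells were set as complete cell-killing and DMSO as no toxicity.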
* = called active by the depositor; ? = inconclusive; . = not tested or not shown; [ ] = remark or other dose. Unless noted, the call rests on the fitted dose curve; in most records, active means well fitted curve in the direction sought with a large enough effect; inconclusive means small, poorly fitted or top-dose-only effect, or another doubt; inactive means no such curve, though single readings can be large; an effect the other way counts as inactive or inconclusive.

SMILES	DT40 TDP1 CPT	TDP1 inh	DT40 TDP1 no CPT	TGFb inhibitor	IL1B secr inh	HepG2 tox
C[C@@H]1[C@H](c2ccccc2)OCCS(=O)(=O)N1Cc1ccccc1F	?	.	13µM*	-35%	.	-20%
CCn1nccc1C(=O)Nc1cc(Cl)ccc1Cl	-2%	6%	-6%	6%	-55*	4%
O=C(CCc1nnc(-c2ccc(-c3ccccc3)cc2)o1)N1CCCCC1	?	.	21µM*	-14%	-1	-24%
O=C(NC(=S)NC1CCSC1=O)c1cccs1 (stereo unspecified)	-4%	0%	29µM*	-4%	-15	-19%
COc1ccc(-n2cc(-c3ccccc3)c3c(NC4CCCCC4)ncnc32)cc1	?	8%	12µM*	-5%	.	-31%
COc1ccc2oc(=O)cc(CN3CCN(Cc4ccc(OC)c(OC)c4OC)CC3)c2c1	?	.	?	-18%	-54*	-39%
Cc1ccc(CNC(=O)C2CC(c3ccccc3F)=NO2)cc1 (stereo unspecified)	?	1%	16µM*	-8%	60	-1%
O=C(N/N=C1/C[C@@H](O)[C@@H](O)[C@@H]2[C@@H]3C(=O)N(Cc4ccccc4)C(=O)[C@H]3CC[C@@H]12)OCc1ccccc1	.	4%[21 µM]	.	.	.	.
CCC(Sc1nc2c(sc3ccccc32)c(=O)n1CCc1ccccc1)C(=O)N(CC)CC (stereo unspecified)	-26%	3%	?	1%	.	-19%
CCOc1ccccc1CNC(=O)c1cccc(NC(=O)c2nsc3ccccc23)c1	5.8µM*	0%	5.2µM*	?	.	-50%
COc1ccc(CNC(=O)c2ccc3c(c2)CCN3S(=O)(=O)c2ccc(C)cc2)cc1	10µM*	5%	13µM*	-26%	.	-22%
COc1ccc(-c2csc3nc(C)nc(N4CCN(C(C)=O)CC4)c23)cc1OC	-25%	1%	?	-9%	0	3%
C=CC[C@]12C[C@@H](OC)C(=O)C=C1O[C@@H](c1ccc(OC)c(OC)c1)[C@H]2C	18µM*	.	?	-2%	3	-3%
Cc1nc2ccccc2c(=O)n1NC(=O)c1c(F)cccc1F	-3%	.	13%	-3%	-7	-1%
Cc1cc(N2C(=O)C(O)=C(C(=O)c3ccco3)C2c2ccccc2F)no1 (stereo unspecified)	-26%	-3%	?	-6%	0	-1%
COc1cccc(C(=O)NCc2nc(-c3ccccc3)no2)c1OC	-29%	4%	?	-17%	.	-25%
O=C(OC(c1ccccc1)c1nccc2ccccc12)c1cc([N+](=O)[O-])cc([N+](=O)[O-])c1 (stereo unspecified)	15µM*	11%	21µM*	?	-1	-1%
NC(c1csc(Nc2cc(Oc3ccccc3)ncn2)n1)c1ccccc1Cl (stereo unspecified)	?	.	?	?	-89*	-13%
Cc1cc(C)cc(NC(=S)/N=C(\N)Nc2nc(C)c3ccccc3n2)c1	21µM*	5%	15µM*	?	2	5%
Cc1ccc(NS(=O)(=O)c2ccc(-c3cnc(C4CC4)o3)cc2)cc1N(C)C	1µM*	9%	0.73µM*	10µM*	.	-32%
COc1ccccc1/C=N/NC(=O)CC(=O)NCc1ccccc1	-1%	-5%	-11%	13%	-51*	3%
COc1cc2c(cc1OC)C(c1ccccc1C)CC(=O)N2 (stereo unspecified)	0%	6%	-29%	-9%	33	-26%
Cc1cccc(C(=O)Nc2sc3c(c2C(=O)Nc2ccccc2)CCC3)c1	-27%	0%[12.3 µM]	?	1%	.	-2%
CC1CCc2c(sc3nc(C4CC4)nc(N4CCN(C(=O)c5ccco5)CC4)c23)C1 (stereo unspecified)	?	.	?	?	-17	10µM*
COC1=C(Nc2ccc(O)cc2)C(=O)c2ccccc2C1=O	4.1µM*	7%	?	?	-64*	-84%
SMILES	DT40 TDP1 CPT	TDP1 inh	DT40 TDP1 no CPT	TGFb inhibitor	IL1B secr inh	HepG2 tox
CCN(CC)C(=O)c1sc2c(c1C)c(=O)n(Cc1ccccc1)c(=O)n2Cc1c(C)cc(C)cc1C	?	2%	21µM*	?	.	-22%
CN(CC1CCCO1)S(=O)(=O)c1ccc(C(=O)N2CCN(c3ccccc3)CC2)cc1 (stereo unspecified)	28%	-5%	4%	3%	3	-4%
COc1ccc(C(=O)NC2CCCN(Cc3ccc(Cl)cc3)C2)c(OC)c1 (stereo unspecified)	16µM*	.	12µM*	?	-25	-39%
Cc1noc(C)c1S(=O)(=O)N1CCN(c2ccc(Cl)cc2)CC1	?	1%	-7%	-8%	-4	5µM*
COCCNC(=O)CCC1CCN(Cc2ccc(-c3ccccc3)cc2)CC1	?	.	?	8%	-8	-4%
CC(Oc1ccccc1)C(=O)Nc1cccc(-c2cn3cccnc3n2)c1 (stereo unspecified)	?	5%	?	13%	.	-31%
COCCn1c(C)cc(C(=O)CSc2nc3ccccc3c(=O)n2Cc2ccco2)c1C	6.5µM*	-1%	?	-3%	4	22%
Cc1ccc(NS(=O)(=O)c2c(C)[nH]c(=O)[nH]c2=O)c(C)c1	0%	5%	2%	-2%	2	1%
O=C(Nc1cc([N+](=O)[O-])ccc1C(=O)Nc1cccnc1)c1ccccc1	-7%	3%	-23%	1%	-10	-25%
CCOc1ccc(C2NC(=O)c3sc(=S)n(-c4ccccc4)c3N2)cc1 (stereo unspecified)	-12%	0%	?	-10%	19	-59%
CC1(Cc2ccccc2C#N)C(=O)Nc2cc(-c3ccccc3Cl)ccc21 (stereo unspecified)	23µM*	.	?	?	-20	-29%
CC(CCc1ccccc1)NC(=O)CCNS(=O)(=O)c1ccccc1C(F)(F)F (stereo unspecified)	?	1%	?	-8%	-14	-6%
Cc1cccc(-n2c(C)cc(C(=O)NC3CCCCC3)c2C)c1	?	1%	13µM*	-4%	-90*	-15%
O=C(C[n+]1cc(-c2ccc(F)cc2)n2c1CCC2)c1cccs1	-5%	1%	-23%	0%	0	-31%
